Data as given in PubChem BioAssay (NCATS).
Where “and” joins values, the source holds several entries; their conditions need not be identical. Equal entries are not always repeated. Inconclusive results are not listed. Calls of active or inactive are those of the source. Unless noted, calls come from the whole dose curve; as a rule, active = well fitted curve in the direction sought with a large enough effect; inconclusive = small, poorly fitted or top-dose-only effect, or another doubt; inactive = no such curve, though single readings can be large; an effect the other way counts as inactive or inconclusive.

Columns and labels:
[1] = Cellular Toxicity (caspase-3) HepG2 (AID 654);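 note: cells exposed to compound for 16 hours before reading; 0% = DMSO alone and 100% = caspase signal from 100 µM tamoxifen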
In short: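 Caspase 3/7 activation is measured as a luminescence increase (aminoluciferin substrate) after 16 h compound exposure of human hepatocarcinoma HepG2 cells. AC50 values are Hill fits, scaled between DMSO baseline and 100 uM tamoxifen stimulation.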

[2] = Cellular Toxicity (caspase-3) Jurkat (AID 655); settings: Jurkat caspase-3 activation, luminescence, DMSO = 0%, tamoxifen = 100%; at 92.2 µM (top of the series);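 note: cells exposed to compound for 16 h at 37 °C before reading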
In short: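 Luminescent caspase-3/7 readout (aminoluciferin substrate cleavage) in human T-cell leukemia Jurkat cells after 16 hr compound exposure. Concentration-response normalized to DMSO and 100 uM tamoxifen; AC50 by standard Hill equation.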

[3] = Cellular Toxicity (caspase-3) HUV-EC-C (AID 656)
In short: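 Luminescent caspase-3/7 activation (aminoluciferin substrate cleavage) in HUV-EC-C cells after 16 hr compound exposure, 37°C. Signal normalized to DMSO basal and 100 uM tamoxifen as 100%; AC50 from concentration-response fitted with the Hill equation.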

[4] = Cellular Toxicity (caspase-3) SHSY5Y (AID 657);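 note: cells exposed to compound for 16 hours at 37 °C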
In short: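 Luminescent caspase-3/7 readout (aminoluciferin release) in SH-SY5Y cells after 16 h compound exposure in complete medium. Activity scaled between DMSO basal and 10 uM staurosporine as 100%; concentration-response fitted to Hill equation for AC50.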

[5] = Cellular Toxicity (caspase-3) BJ (AID 658);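 note: cells exposed to compound for 16 hours; 0% = DMSO basal and 100% = 10 µM staurosporine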
In short: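 Plated BJ cells (1000/well) rested 5 hr, received compound for 16 hr at 37 °C, then Caspase-Glo 3/7 reagent for 1 hr at room temperature before luminescence reading.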

[6] = Cellular Toxicity (caspase-3) MRC-5 (AID 659);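 note: 0% = DMSO basal and 100% = 10 µM staurosporine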
In short: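 Apoptosis readout in MRC-5 cells: luciferase light generated after caspase 3/7 cleaves a peptide-aminoluciferin substrate, measured post 16 hr compound incubation at 37 °C.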

[7] = Cellular Toxicity (caspase-3) Mesangial (AID 660);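 note: combined caspase 3 and 7 activity read by Caspase-Glo luminescence; cells exposed to compound for 16 h before the caspase read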
In short: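 Caspase 3/7 activation measured by Caspase-Glo 3/7 luminescence (20 min, room temperature) following 16 h exposure of mesangial cells (1000/well); AC50 from Hill-equation fit, normalized to DMSO and 100 uM tamoxifen.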

[8] = Cellular Toxicity (caspase-3) SK-N-SH (AID 661);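 note: cells exposed to compound for 16 hours; 0% = DMSO basal and 100% = 10 µM staurosporine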
In short: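 Caspase 3/7 activation was read by luminogenic substrate cleavage after 16 hour treatment of SK-N-SH cells. Signal was scaled between DMSO and 10 uM staurosporine, and concentration-response data were fitted with the Hill equation for AC50.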

[9] = Cellular Toxicity (caspase-3) H-4-II-E (AID 663);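 note: cells exposed to compound for 16 hr before readout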
In short: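 Caspase 3/7 activation measured in H-4-II-E cells in complete culture medium after 16 hr treatment at 37 °C, using luciferase-coupled substrate readout; AC50 values come from Hill-equation fits of normalized concentration-response data.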

[10] = Cellular Toxicity (caspase-3) Hek293 (AID 664);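 note: cells exposed to compound for 16 h at 37 °C before readout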
In short: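 Concentration-response qHTS: caspase 3/7 activation measured by luminescent aminoluciferin substrate cleavage after 16 h compound exposure of Hek 293 cells. AC50 from Hill equation, with DMSO as basal and 100 uM tamoxifen as 100%.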

[11] = Cellular Toxicity (caspase-3) N2a (AID 665);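 note: compound exposure lasted 16 h at 37 °C before readout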
In short: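 Caspase-3/7 activation measured as luminescence from Caspase-Glo reagent (1 h, room temperature) after 16 h compound exposure of mouse N2a cells. AC50 values from Hill-equation concentration-response, scaled between DMSO and 10 uM staurosporine.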

[12] = Cellular Toxicity (caspase-3) NIH 3T3 (AID 666);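 note: 0% = DMSO basal and 100% = 100 µM tamoxifen stimulation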
In short: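 Caspase-Glo 3/7 luminescence reported caspase activation in 1000 NIH 3T3 cells/well after 16 h compound exposure at 37 C. DMSO set basal and 100 uM tamoxifen set 100% stimulation; concentration-response modeled with the Hill equation for AC50.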

[13] = Cellular Toxicity (caspase-3) Renal Proximal Tubule (AID 667);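 note: cells exposed to compound for 16 hours at 37 °C before detection; 0% = DMSO basal and 100% = 10 µM staurosporine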
In short: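 Luminescent caspase 3/7 signal from peptide-aminoluciferin cleavage measures apoptosis in freshly isolated rat kidney proximal tubule cells after 16 h compound exposure. Concentration-response data are normalized to DMSO and 10 uM staurosporine, and AC50 values come from Hill equation fits.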

[14] = biological target: Cytochrome P450 3A4 (Homo sapiens) (UniProt P08684); experiment: qHTS Assay for Inhibitors and Substrates of Cytochrome P450 3A4 (AID 884); note: nearly all actives have a fitted effect of over 50% in size; note: potency is the fitted concentration of half-maximal effect
In short: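 Luminescent readout of luciferin produced by CYP3A4 (20 nM) dealkylation of Luciferin-PPXE, 25 uM (its KM). NADPH-driven reaction ran 60 min at RT after 10 min compound preincubation; data scaled to 57 uM ketoconazole as 100% inhibition.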

[15] = biological target: Cytochrome P450 3A4 (Homo sapiens) (UniProt P08684); experiment: qHTS Assay for Activators of Cytochrome P450 3A4 (AID 885); note: nearly all actives have a fitted effect of over 65% in size
In short: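 Luminescent readout of luciferin formed from 25 uM Luciferin-PPXE (KM level) by 20 nM CYP3A4 in 200 mM KPO4, with 60 min NADPH-driven reaction at room temperature after 10 min compound exposure. Ketoconazole (57 uM) defined 100% inhibition.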

[16] = biological target: 3',5'-cyclic-AMP phosphodiesterase 4B (Homo sapiens) (UniProt Q07343); experiment: qHTS Assay for Inhibitors of PDE-IV (AID 607; active = well fitted activation curve with a large enough effect in the main read-out, with a control signal flat, not every such curve was filed as active; note: % of control where 0% means no effect)
In short: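 Cell-based read-out of cAMP via a modified cyclic nucleotide-gated channel and membrane potential dye (535/590 nm) in HEK293 cells expressing PDE4 endogenously. Compounds tested up to 22.9 uM final; 100 uM RO 20-1724 reference.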

[17] = biological target: Guanine nucleotide-binding protein G(i) subunit alpha-1 (Homo sapiens) (UniProt P63096); experiment: qHTS Assay for Inhibitors of RGS12 GoLoco Motif Activity (Green Fluorophore) (AID 879);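 note: 0% = labeled peptide with Gαi1 and full inhibition = labeled peptide alone without protein; negative values mean loss of peptide binding seen as reduced polarization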
In short: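 A drop in FITC polarization marked displacement of the FITC-tagged RGS12 GoLoco peptide (10 nM) from Gαi1 (50 nM). Compounds were incubated 10 min at room temperature in Tris pH 7.5 buffer containing 150 mM NaCl, 0.1 mM GDP and 0.05% NP40; unlabeled peptide titration served as control.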

[18] = biological target: Cytochrome P450 2C9 (Homo sapiens) (UniProt P11712); experiment: qHTS Assay for Inhibitors and Substrates of Cytochrome P450 2C9 (AID 883); note: % is set by controls: 0 for no effect and ±100 for the full control effect; nearly all actives have a fitted effect of over 60% in size
In short: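 CYP2C9 deoxyluciferin hydroxylation, 37C, 60 min with NADPH regeneration; 10nM enzyme, 100uM Luciferin-H (KM). Glo detection reagent stopped reaction; luminescence normalized to sulphaphenazole (57uM) full inhibition.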

[19] = qHTS Assay for Identification of Small Molecule Antagonists for NFkB Signaling Pathway (AID 895; active = well fitted inhibition curve with a large enough effect in the signal ratio, with a control signal flat, not every such curve was filed as active; the % refers to the signal ratio; note: % is set by controls: 0 for no effect and ±100 for the full control effect)
In short: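 NFkB-bla ME-180 cervical carcinoma cells with beta-lactamase reporter under NFkB response element; compounds added, then TNF alpha at 10 pM final (EC50), 5 h at 37 C. LiveBLAzer substrate 2 h, room temperature; emission 460/530 nm at 405 nm excitation.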

[20] = biological target: Cytochrome P450 2D6 (Homo sapiens) (UniProt P10635); experiment: qHTS Assay for Inhibitors and Substrates of Cytochrome P450 2D6 (AID 891); note: nearly all actives have a fitted effect of over 60% in size; note: potency is the fitted concentration of half-maximal effect
In short: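 Luminescent read-out of luciferin formed by 5 nM human CYP2D6 demethylating 30 uM Luciferin-ME EGE (Km level) over 60 min at room temperature after NADPH regeneration addition. Data normalized to full inhibition by 1.43 uM quinidine.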

Chain of 3',5'-cyclic-AMP phosphodiesterase 4B (Homo sapiens) (Q07343 whole entry, looked up): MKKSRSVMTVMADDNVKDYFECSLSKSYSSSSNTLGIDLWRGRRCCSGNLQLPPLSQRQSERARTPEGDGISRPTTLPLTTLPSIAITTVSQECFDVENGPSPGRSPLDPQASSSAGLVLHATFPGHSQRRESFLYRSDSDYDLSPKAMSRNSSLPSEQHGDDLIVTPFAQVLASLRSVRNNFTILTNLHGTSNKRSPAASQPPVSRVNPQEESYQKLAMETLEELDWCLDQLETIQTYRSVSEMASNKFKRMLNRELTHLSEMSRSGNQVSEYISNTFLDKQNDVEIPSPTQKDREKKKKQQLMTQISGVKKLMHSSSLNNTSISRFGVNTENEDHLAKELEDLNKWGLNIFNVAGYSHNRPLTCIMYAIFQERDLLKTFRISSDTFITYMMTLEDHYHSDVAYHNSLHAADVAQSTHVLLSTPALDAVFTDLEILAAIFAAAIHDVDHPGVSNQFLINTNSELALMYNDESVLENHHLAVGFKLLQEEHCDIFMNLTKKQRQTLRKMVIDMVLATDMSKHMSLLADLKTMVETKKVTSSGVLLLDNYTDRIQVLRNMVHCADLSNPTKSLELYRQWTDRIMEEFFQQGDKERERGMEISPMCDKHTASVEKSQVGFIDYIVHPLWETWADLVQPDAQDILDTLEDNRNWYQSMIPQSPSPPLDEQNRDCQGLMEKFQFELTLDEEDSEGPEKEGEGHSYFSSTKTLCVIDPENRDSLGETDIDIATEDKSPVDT
Chain of Guanine nucleotide-binding protein G(i) subunit alpha-1 (Homo sapiens) (P63096 whole entry, looked up): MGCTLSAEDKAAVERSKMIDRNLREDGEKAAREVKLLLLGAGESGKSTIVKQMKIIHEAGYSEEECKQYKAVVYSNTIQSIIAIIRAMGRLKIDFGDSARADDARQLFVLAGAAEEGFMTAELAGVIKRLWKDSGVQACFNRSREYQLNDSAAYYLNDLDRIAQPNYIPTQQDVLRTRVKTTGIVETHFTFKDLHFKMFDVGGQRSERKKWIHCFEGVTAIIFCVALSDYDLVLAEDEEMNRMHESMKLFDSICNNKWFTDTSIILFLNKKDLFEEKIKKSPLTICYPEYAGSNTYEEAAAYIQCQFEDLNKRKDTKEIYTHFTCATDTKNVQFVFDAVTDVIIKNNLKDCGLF
Chain of Cytochrome P450 2C9 (Homo sapiens) (P11712 whole entry, looked up): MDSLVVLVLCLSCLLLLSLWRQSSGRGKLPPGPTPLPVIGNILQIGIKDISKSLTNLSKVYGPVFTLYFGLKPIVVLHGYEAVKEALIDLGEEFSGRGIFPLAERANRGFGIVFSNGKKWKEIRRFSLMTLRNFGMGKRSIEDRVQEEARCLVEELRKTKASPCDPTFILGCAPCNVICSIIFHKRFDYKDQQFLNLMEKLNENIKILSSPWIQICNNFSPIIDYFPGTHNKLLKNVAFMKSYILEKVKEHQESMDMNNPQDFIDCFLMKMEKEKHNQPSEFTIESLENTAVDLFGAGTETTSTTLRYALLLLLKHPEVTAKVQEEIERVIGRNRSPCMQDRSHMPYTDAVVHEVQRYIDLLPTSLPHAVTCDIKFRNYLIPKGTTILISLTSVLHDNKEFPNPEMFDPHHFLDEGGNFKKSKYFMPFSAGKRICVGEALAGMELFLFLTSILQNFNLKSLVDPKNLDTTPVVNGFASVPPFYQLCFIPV
Chain of Cytochrome P450 3A4 (Homo sapiens) (P08684 whole entry, looked up): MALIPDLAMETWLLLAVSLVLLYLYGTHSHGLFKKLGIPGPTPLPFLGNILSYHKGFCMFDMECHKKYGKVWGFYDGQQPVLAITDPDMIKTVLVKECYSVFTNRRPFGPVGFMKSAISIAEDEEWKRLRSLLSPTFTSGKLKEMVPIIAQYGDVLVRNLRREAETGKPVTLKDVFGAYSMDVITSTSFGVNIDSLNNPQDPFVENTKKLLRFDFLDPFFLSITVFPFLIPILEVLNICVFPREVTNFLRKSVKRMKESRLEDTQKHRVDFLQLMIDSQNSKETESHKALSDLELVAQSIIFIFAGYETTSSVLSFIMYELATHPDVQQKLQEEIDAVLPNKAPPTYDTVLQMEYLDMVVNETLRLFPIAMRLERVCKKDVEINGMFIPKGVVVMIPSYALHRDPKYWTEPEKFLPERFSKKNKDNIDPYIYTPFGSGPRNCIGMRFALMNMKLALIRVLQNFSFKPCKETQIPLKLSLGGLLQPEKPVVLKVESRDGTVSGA
Chain of Cytochrome P450 2D6 (Homo sapiens) (P10635 whole entry, looked up): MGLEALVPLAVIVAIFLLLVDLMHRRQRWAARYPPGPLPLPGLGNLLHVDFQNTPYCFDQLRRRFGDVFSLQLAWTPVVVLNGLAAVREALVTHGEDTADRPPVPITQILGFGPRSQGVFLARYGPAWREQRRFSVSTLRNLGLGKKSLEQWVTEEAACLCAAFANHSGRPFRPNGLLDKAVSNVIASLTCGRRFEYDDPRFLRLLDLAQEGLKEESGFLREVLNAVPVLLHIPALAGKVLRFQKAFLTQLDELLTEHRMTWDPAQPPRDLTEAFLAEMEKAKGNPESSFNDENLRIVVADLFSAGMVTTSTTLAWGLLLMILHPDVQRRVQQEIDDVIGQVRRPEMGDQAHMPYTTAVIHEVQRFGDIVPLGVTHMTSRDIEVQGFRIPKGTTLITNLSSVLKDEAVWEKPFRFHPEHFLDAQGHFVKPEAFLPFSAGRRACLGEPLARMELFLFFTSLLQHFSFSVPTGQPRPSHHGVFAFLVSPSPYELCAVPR

CC(C)NC(C)C
inactive: outcome [1] | caspase-3 activation [2] 0.66% | Potency [3] | outcome [4] | outcome [5] | outcome [6] | outcome [7] | outcome [8] | outcome [9] | outcome [10] | outcome [11] | outcome [12] | outcome [13] | Potency [14]

Nc1ccc(O)cc1
inactive: outcome [15]

CNC(C)(C)Cc1ccccc1
inactive: outcome [16] | Potency [14]

O=c1oc2ccccc2c(O)c1Cc1c(O)c2ccccc2oc1=O
inactive: outcome [16]

COP(=S)(OC)Oc1ccc(SC)c(C)c1
inactive: outcome [1] | caspase-3 activation [2] 0.672% | Potency [3] | outcome [4] | outcome [5] | outcome [6] | outcome [7] | outcome [8] | outcome [9] | outcome [10] | outcome [11] | outcome [12] | outcome [13]

CCC(C)(C)c1ccc(O)cc1
inactive: outcome [1] | caspase-3 activation [2] -1.04% | Potency [3] | outcome [4] | outcome [5] | outcome [6] | outcome [7] | outcome [8] | outcome [9] | outcome [10] | outcome [11] | outcome [12] | outcome [13] | Potency [14]

CN1C[C@H](C(=O)N[C@]2(C)O[C@@]3(O)[C@@H]4CCCN4C(=O)[C@H](Cc4ccccc4)N3C2=O)C=C2c3cccc4[nH]cc(c34)C[C@H]21
inactive: outcome [1] | Potency [3] | outcome [4] | outcome [5] | outcome [6] | outcome [7] | outcome [8] | outcome [9] | outcome [10] | outcome [11] | outcome [12] | outcome [13]

Nc1ccccc1
inactive: outcome [1] | caspase-3 activation [2] -1.64% | Potency [3] | outcome [4] | outcome [5] | outcome [6] | outcome [7] | outcome [8] | outcome [9] | outcome [10] | outcome [11] | outcome [12] | outcome [13] | Potency [14]

NC(=O)CS(=O)C(c1ccccc1)c1ccccc1 (stereo unspecified)
inactive: Potency [14]

O=c1[nH]oc2c1CCNC2
inactive: outcome [16] | outcome [17] | outcome [18] | Potency [14] | Potency [19]

O=P1(N(CCCl)CCCl)NCCCO1 (stereo unspecified)
inactive: outcome [16] | outcome [1] | caspase-3 activation [2] -0.663% | Potency [3] | outcome [4] | outcome [5] | outcome [6] | outcome [7] | outcome [8] | outcome [9] | outcome [10] | outcome [11] | outcome [12] | outcome [13] | outcome [17] | outcome [18] | Potency [14] | Potency [20]

COc1cc(-c2ccc(=O)[nH]n2)ccc1OC(F)F
inactive: outcome [18]

C=CCc1ccc(O)c(OC)c1
inactive: outcome [15]

CC(NC(C)(C)C)C(=O)c1cccc(Cl)c1 (stereo unspecified)
inactive: Potency [14]

NC(=O)c1cc([N+](=O)[O-])cc([N+](=O)[O-])c1
inactive: outcome [15]
active: Potency [14] 7.94 µM

CC(C)c1cccc(C(C)C)c1O
inactive: outcome [16] | outcome [1] | caspase-3 activation [2] 0.709% | Potency [3] | outcome [4] | outcome [5] | outcome [6] | outcome [7] | outcome [8] | outcome [9] | outcome [10] | outcome [11] | outcome [12] | outcome [13] | outcome [17] | Potency [19]

COc1c2c(cc3c1OCO3)CCN(C)C2
inactive: outcome [16]
active: Potency [20] 3.98 µM

CCC1(CC)C(=O)C=CNC1=O
inactive: outcome [16] | Potency [14]

CCCCC/C=C\C/C=C\C/C=C\C/C=C\CCCC(=O)NCC(=O)O
inactive: outcome [16] | outcome [17]

C[C@]1(O)CC[C@H]2[C@@H]3CCC4=CC(=O)CC[C@]4(C)[C@@]3(F)[C@@H](O)C[C@@]21C
inactive: outcome [1] | caspase-3 activation [2] -1.66% | Potency [3] | outcome [4] | outcome [5] | outcome [6] | outcome [7] | outcome [8] | outcome [9] | outcome [10] | outcome [11] | outcome [12] | outcome [13] | Potency [14]

C[C@]12CCC(=O)C=C1CC[C@@H]1[C@@H]2CC[C@]2(C)C(=O)CC[C@@H]12
inactive: outcome [1] | caspase-3 activation [2] 7.89% and 0.322% | Potency [3] | outcome [4] | outcome [5] | outcome [6] | outcome [7] | outcome [8] | outcome [9] | outcome [10] | outcome [11] | outcome [12] | outcome [13] | outcome [17] | Potency [14]
